Records with an inconclusive call do not appear. Where a structure was tested more than once in an assay, its records may differ in their call. The source made the active and inactive calls. Unless noted, the call rests on the fitted dose curve.
Key:
[1] = Nuclear factor erythroid 2-related factor 2/antioxidant responsive element (Nrf2/ARE) small molecule agonists: qHTS cell viability counter screen in human keratinocytes (AID 1919968; active means well fitted curve in the direction sought with a large enough effect in the repeat runs; an effect the other way counts as inactive or inconclusive; further: nearly all actives have a fitted effect of over 55% in size; further: potency means the concentration at half of the fitted maximal effect)
How it was run: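 After a 5 h attachment period, ARE-reporter keratinocytes were dosed with compounds in DMSO and then cultured 23 h at 37 C. Cell viability came from CellTiter-Fluor signal read after a further 1 h.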

[2] = Nuclear factor erythroid 2-related factor 2/antioxidant responsive element (Nrf2/ARE) small molecule agonists: luciferase reporter gene qHTS assay in human keratinocytes (AID 1919969); further: nearly all actives have a fitted effect of over 35% in size; further: potency means the concentration at half of the fitted maximal effect
[3] = molecular target: Gonadotropin-releasing hormone receptor (Homo sapiens) (UniProt P30968); assay: Human gonadotropin-releasing hormone receptor (GnRHR) small molecule agonists, calcium flux assay in GnRHR-HEK293 cells (AID 1920063); further: nearly all actives have a fitted effect of over 35% in size
Chain of Gonadotropin-releasing hormone receptor (Homo sapiens) (P30968 whole entry, looked up): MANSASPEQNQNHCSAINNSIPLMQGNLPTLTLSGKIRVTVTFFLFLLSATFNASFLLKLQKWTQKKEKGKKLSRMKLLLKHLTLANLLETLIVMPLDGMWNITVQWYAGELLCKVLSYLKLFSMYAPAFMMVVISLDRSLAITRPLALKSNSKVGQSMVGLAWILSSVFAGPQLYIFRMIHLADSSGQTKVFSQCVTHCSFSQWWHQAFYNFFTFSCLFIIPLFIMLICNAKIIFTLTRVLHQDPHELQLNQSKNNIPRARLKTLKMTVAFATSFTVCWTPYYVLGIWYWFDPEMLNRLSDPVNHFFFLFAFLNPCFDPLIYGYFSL
How it was run: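 We seeded human GnRHR-expressing HEK293 cells for 18 hours, loaded them with calcium dye for an hour at 37 C, added test compounds, and recorded fluorescence intensity kinetically for three minutes.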

[4] = molecular target: KiSS-1 receptor (Homo sapiens) (UniProt Q969F8); assay: Human kisspeptin (KISS1R) small molecule agonists, calcium flux assay in KISS1R-HEK293 cells (AID 1920064; active means well fitted curve in the direction sought with a large enough effect in the repeat runs; an effect the other way counts as inactive or inconclusive)
Chain of KiSS-1 receptor (Homo sapiens) (Q969F8 whole entry, looked up): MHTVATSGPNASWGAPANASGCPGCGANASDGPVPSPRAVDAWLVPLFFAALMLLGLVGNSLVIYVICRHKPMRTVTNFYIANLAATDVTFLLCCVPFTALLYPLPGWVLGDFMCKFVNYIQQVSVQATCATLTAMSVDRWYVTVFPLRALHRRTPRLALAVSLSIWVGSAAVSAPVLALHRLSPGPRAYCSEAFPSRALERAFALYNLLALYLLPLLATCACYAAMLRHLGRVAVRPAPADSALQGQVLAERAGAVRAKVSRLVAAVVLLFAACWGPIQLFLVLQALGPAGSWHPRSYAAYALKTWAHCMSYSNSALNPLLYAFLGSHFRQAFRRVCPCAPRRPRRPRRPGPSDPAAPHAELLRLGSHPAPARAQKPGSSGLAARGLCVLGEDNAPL
How it was run: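 Kinetic calcium assay, 1 s sampling over 3 min at Ex/Em 480/540, in HEK293 cells engineered with human KISS1R; compounds delivered in DMSO after 1 h dye loading.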

[5] = G protein-coupled receptor (GPCR) small molecule agonists, calcium flux assay: HEK293 wild type cell line counter screen (AID 1920065)
How it was run: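 Calcium-sensitive dye, loaded 1 h at 37 C into cells cultured 18 h, reports compound-evoked calcium release as fluorescence (Ex/Em 480/540), measured over 3 min. Agonist mode; 15-point titrations, triplicate.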

[6] = p53 small molecule agonists, cell-based qHTS assay with human liver microsomes (AID 1963577);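 further: p53 response element beta-lactamase reporter cells with liver microsomes plus NADPH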
How it was run: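 p53RE-bla cells; 5 h settle, 37 C/5% CO2; cpd + HLM 0.5 mg/mL + NADPH 0.5 mg/mL (final); 16 h 37 C; LiveBLAzer 2 h RT dark; fluorescence readout.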

[7] = p53 small molecule agonists, cell-based qHTS assay with rat liver microsomes (AID 1963578)
How it was run: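 Rat liver microsome activation: microsomes 0.5 mg/mL, NADPH 0.5 mg/mL final; p53RE-bla cells, 16 h 37 C; LiveBLAzer readout, 2 h RT dark.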

[8] = p53 small molecule agonists, cell-based qHTS assay with human liver microsomes: qHTS cell viability counter screen (AID 1963579); further: nearly all actives have a fitted effect of over 45% in size
How it was run: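 Luminescent CellTiter-Glo read-out, 30 min at room temperature, gauged cytotoxicity in p53RE-bla cells exposed 16 h at 37 C to DMSO-dissolved compounds with metabolic activation by human liver microsomes and NADPH, each 0.5 mg/mL final.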

[9] = p53 small molecule agonists, cell-based qHTS assay with rat liver microsomes: qHTS cell viability counter screen (AID 1963580); further: nearly all actives have a fitted effect of over 45% in size
How it was run: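 p53RE-bla HCT-116 cells (4,000/well) rested 5 h at 37 C, then given Tox21 compounds in DMSO with rat liver microsomes (0.5 mg/mL final) plus NADPH (0.5 mg/mL final) for 16 h at 37 C. Viability read by CellTiter-Glo luminescence after 30 min at room temperature.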

[10] = p53 small molecule agonists, cell-based qHTS assay: qHTS cell viability counter screen (AID 1963581); further: nearly all actives have a fitted effect of over 45% in size
How it was run: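 Following 5 h attachment, HCT-116 p53RE-bla cells took up compound for 16 h at 37 C; the reporter was read with B/G FRET substrate (2 h RT), and viability then via CellTiter-Glo ATP luminescence.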

[11] = p53 small molecule agonists, cell-based qHTS assay (AID 1963582; active means well fitted activation curve with a large enough effect in the signal ratio in the repeat runs, not every such curve was filed as active; the % refers to the signal ratio)
How it was run: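 In this cell-based concentration-response screen, a p53 response element drives beta-lactamase; cells received DMSO-borne compounds after 5 h culture and were incubated a further 16 h before FRET substrate development.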

[12] = molecular target: 5-hydroxytryptamine receptor 2A (Homo sapiens) (UniProt P28223); assay: 5-hydroxytryptamine receptor 2A (HTR2A) small molecule antagonists, cell-based qHTS assay (AID 1963586); further: nearly all actives have a fitted effect of over 45% in size
Chain of 5-hydroxytryptamine receptor 2A (Homo sapiens) (P28223 whole entry, looked up): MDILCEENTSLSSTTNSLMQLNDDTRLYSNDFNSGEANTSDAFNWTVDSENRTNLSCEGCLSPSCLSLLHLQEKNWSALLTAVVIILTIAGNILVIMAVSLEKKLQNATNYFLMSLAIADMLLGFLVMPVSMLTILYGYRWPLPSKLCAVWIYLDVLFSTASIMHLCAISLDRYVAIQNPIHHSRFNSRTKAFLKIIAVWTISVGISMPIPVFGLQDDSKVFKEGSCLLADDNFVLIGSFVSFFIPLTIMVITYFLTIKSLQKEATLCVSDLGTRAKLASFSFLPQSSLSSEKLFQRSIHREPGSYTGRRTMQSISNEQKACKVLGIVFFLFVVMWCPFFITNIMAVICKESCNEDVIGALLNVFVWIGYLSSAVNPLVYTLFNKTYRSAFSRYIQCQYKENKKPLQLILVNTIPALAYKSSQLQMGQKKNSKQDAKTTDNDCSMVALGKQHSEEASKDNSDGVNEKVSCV
How it was run: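 Antagonist-mode intracellular calcium assay: DOI (4 nM) added after 5 min compound pre-incubation at room temperature to dye-loaded HTR2A-CHO cells. Fluorescence followed for 3 min, sampled every second.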

[13] = molecular target: 5-hydroxytryptamine receptor 2A (Homo sapiens) (UniProt P28223); assay: 5-hydroxytryptamine receptor 2A (HTR2A) small molecule agonists, cell-based qHTS assay (AID 1963587); further: nearly all actives have a fitted effect of over 30% in size
How it was run: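 HTR2A-CHO cells, plated 18 h at 37 C/5% CO2, dye-loaded 1 h at 37 C; compounds in DMSO added by pin tool (agonist mode). Intracellular calcium flux read as kinetic fluorescence on FDSS over 2 min at 1 s intervals.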

[14] = molecular target: Muscarinic acetylcholine receptor M1 (Homo sapiens) (UniProt P11229); assay: Cholinergic receptor muscarinic 1 (CHRM1) small molecule antagonists, cell-based qHTS assay (AID 1963588); further: nearly all actives have a fitted effect of over 40% in size
Chain of Muscarinic acetylcholine receptor M1 (Homo sapiens) (P11229 whole entry, looked up): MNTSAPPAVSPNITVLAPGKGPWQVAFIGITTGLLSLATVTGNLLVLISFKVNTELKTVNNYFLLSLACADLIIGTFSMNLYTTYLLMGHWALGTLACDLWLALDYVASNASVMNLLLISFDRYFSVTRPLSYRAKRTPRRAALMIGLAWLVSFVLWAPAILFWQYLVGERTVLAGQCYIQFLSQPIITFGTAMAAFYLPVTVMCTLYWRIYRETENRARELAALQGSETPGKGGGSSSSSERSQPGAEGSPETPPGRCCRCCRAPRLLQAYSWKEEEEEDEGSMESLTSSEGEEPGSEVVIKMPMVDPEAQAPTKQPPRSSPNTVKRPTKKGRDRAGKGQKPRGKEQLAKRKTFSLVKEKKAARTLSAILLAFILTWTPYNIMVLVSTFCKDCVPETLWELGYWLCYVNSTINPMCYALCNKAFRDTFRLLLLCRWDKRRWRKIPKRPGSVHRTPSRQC
How it was run: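 CHRM1-CHO calcium-flux assay, antagonist mode. Cells were seeded 18 h, dye-loaded 1 h at 37 C and given compound for 5 min at RT, then acetylcholine was added at 50nM. FDSS fluorescence was read 3 min; 15 concentrations, three runs.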

[15] = molecular target: Muscarinic acetylcholine receptor M1 (Homo sapiens) (UniProt P11229); assay: Cholinergic receptor muscarinic 1 (CHRM1) small molecule agonists, cell-based qHTS assay (AID 1963589); further: nearly all actives have a fitted effect of over 35% in size
How it was run: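 Measures agonist-induced intracellular calcium rise. Stable human CHRM1 CHO line, 1 h dye load at 37 C, compounds from DMSO, kinetic fluorescence read.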

[16] = cAMP Responsive Elements (CRE) small molecule agonists, cell-based qHTS assay (AID 1963590)
How it was run: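 A CRE-responsive beta-lactamase reporter in HEK 293T cells was used. Treatment ran 3 h at 37 C; detection used LiveBLAzer B/G FRET substrate for 2 h at room temperature.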

[17] = cAMP Responsive Elements (CRE) small molecule antagonists, cell-based qHTS assay (AID 1963591; active means well fitted inhibition curve with a large enough effect in the signal ratio in the repeat runs, not every such curve was filed as active; the % refers to the signal ratio)
How it was run: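 HEK293T cells carrying a CRE-driven beta-lactamase reporter receive compound and NKH477 (0.25 uM final) for 3 h. Fluorescence from LiveBLAzer B/G FRET substrate is read after 2 h at room temperature.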

[18] = molecular target: Beta-2 adrenergic receptor (Homo sapiens) (UniProt P07550); assay: Adrenergic beta2 receptor (ADRB2) small molecule antagonists, cell-based qHTS assay (AID 1963592); further: series mostly up to about 92 µM; nearly all actives have a fitted effect of over 50% in size
Chain of Beta-2 adrenergic receptor (Homo sapiens) (P07550 whole entry, looked up): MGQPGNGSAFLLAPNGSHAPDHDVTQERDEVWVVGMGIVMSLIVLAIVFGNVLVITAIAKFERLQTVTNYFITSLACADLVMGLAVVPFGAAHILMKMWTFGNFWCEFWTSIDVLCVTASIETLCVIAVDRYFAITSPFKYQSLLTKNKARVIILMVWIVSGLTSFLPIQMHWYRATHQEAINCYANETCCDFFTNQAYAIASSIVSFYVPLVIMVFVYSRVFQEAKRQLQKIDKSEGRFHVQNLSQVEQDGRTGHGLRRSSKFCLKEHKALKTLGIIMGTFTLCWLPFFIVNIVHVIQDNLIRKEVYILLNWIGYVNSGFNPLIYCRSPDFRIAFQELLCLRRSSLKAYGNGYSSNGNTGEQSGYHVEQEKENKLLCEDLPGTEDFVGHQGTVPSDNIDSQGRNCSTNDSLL
How it was run: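 Cells (CHO, stable ADRB2 overexpression) incubated 18-20hr at 37C; compounds added from DMSO; agonist mix (1nM isoproterenol, 100uM IBMX, 25uM Ro-20-1724) added; 0.5hr RT; d2-cAMP and anti-cAMP-cryptate added; 1hr RT; 665/615 nm read.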

[19] = molecular target: D(2) dopamine receptor (Homo sapiens) (UniProt P14416); assay: Dopamine D2 receptor (DRD2) small molecule agonists, cell-based qHTS assay (AID 1963594); further: nearly all actives have a fitted effect of over 35% in size
Chain of D(2) dopamine receptor (Homo sapiens) (P14416 whole entry, looked up): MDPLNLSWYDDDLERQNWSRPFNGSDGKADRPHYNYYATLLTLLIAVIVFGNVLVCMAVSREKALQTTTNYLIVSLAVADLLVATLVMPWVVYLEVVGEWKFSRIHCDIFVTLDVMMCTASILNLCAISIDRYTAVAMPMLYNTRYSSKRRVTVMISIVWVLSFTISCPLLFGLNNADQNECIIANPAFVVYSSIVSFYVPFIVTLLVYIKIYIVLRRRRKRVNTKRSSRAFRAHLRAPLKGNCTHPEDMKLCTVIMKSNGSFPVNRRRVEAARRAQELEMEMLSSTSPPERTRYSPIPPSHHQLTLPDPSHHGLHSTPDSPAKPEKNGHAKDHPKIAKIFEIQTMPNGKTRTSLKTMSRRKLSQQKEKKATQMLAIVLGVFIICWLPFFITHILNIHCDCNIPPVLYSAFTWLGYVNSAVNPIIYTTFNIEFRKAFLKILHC
How it was run: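 HEK293 cells stably expressing DRD2 were cultured 24 h at 37 C, then given Ro20-1724 (0.1 mM final) and compounds for 10 min at room temperature. NKH477 (200nM) was then added for 30 min. cAMP was read by HTRF.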

[20] = molecular target: D(2) dopamine receptor (Homo sapiens) (UniProt P14416); assay: Dopamine D2 receptor (DRD2) small molecule antagonists, cell-based qHTS assay (AID 1963595; active means well fitted inhibition curve with a large enough effect in the signal ratio in the repeat runs, with a control signal flat; the % refers to the signal ratio)
How it was run: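 Antagonist mode in DRD2-HEK293 cells: after compound addition with 0.1 mM Ro20-1724, cells received quinpirole (12 nM) and NKH477 (200 nM) for 30 min at room temperature; HTRF cAMP read after 1 h detection.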

Measured: Potency

Oc1ccccc1Cl
inactive: all assays above

CCCCCCCCCCOC(=O)c1ccccc1C(=O)OCCCCCCCCCC
inactive: all assays above

O=[N+]([O-])c1ccc(Cl)cc1
inactive: all assays above

C=C1CC[C@@]2(O)[C@H]3Cc4ccc(O)c5c4[C@@]2(CCN3CC2CC2)[C@H]1O5
inactive: all assays above

CC(C)(C)OOC(C)(C)CCC(C)(C)OOC(C)(C)C
not listed: [19]
inactive: all other assays above

O=C/C=C/c1ccco1
not listed: [20]
inactive: all other assays above

Clc1ccc(C(c2ccc(Cl)cc2)C(Cl)(Cl)Cl)cc1
active: [1] 38.8 µM
inactive: all other assays above

N#CCc1ccccc1
inactive: all assays above

C1CC2OC2CC1C1CO1 (centres undefined)
inactive: all assays above

CCCCCCCCCCBr
not listed: [19]
inactive: all other assays above

COc1ccccc1OC
inactive: all assays above

c1ccc(P(c2ccccc2)c2ccccc2)cc1
inactive: all assays above

OCC(O)CCl (centres undefined)
not listed: [20]
inactive: all other assays above

C=CC1(C)OC(=O)N(c2cc(Cl)cc(Cl)c2)C1=O (centres undefined)
68.2 µM (active) and inactive: [2]
not listed: [19]
inactive: all other assays above

N#Cc1ccncc1
not listed: [19]
inactive: all other assays above

— PubChem BioAssay (Tox21)
